Several values for one entry are separate records, joined by “and”; a condition that tells them apart may be missing. Equal values may be shown once. Results filed as inconclusive are left out. Activity calls are given as the source filed them. Calls come from the whole dose curve; as a rule, active = well fitted curve in the direction sought with a large enough effect in the repeat runs; inconclusive = weak or mixed curves; inactive = no such curve, though single readings can be large; an effect the other way counts as inactive or inconclusive. Positions of bridges follow the written chain, without caps; N, C: chain ends. Non-standard residues stand in square brackets, D forms with d. Residues, ends and D or L forms follow the SMILES beside them. *: point of attachment. Dab(CH2SO3H) = N[C@@H](CCNCS(=O)(=O)O)C(=O)O; X3 = CC[C@@H](C)CCCCC(=O)*; Dab = NCC[C@H](N)C(=O)O
Tests used:
[1] = biological target: Nuclear receptor subfamily 1 group I member 2 (Rattus norvegicus) (UniProt Q9R1A7); experiment: Rat pregnane X receptor (rPXR) activation by small molecules, qHTS assay (AID 1346983); conditions: rPXR luciferase reporter cells, One-Glo luminescence, 24 h; max activation: stronger effect = higher value; note: nearly all actives have a fitted effect of over 20% in size
Procedure, shortened: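 Luminescent readout (One-Glo luciferase, 30 min room temperature) followed 24 hr compound treatment at 37 C of rPXR cells plated 2,000 per well and preincubated 5hr; qHTS format with compounds delivered in DMSO.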

[2] = biological target: Nuclear receptor subfamily 1 group I member 2 (Homo sapiens) (UniProt O75469); experiment: CYP3A4 induction through human pregnane X receptor (PXR) by small molecules, qHTS assay (AID 1346984); note: nearly all actives have a fitted effect of over 40% in size
Procedure, shortened: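 DPX-2 HepG2 cells carrying a PXR response element and CYP3A4-promoter luciferase construct, treated with compounds 24 hr at 37C. Then P450-Glo CYP3A4 Luciferin-IPA substrate (3uM final) for 3 hr at 37C, One-Glo added, luminescence read.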

[3] = biological target: Nuclear receptor subfamily 1 group I member 2 (Homo sapiens) (UniProt O75469); experiment: Human pregnane X receptor (PXR) activation by small molecules, qHTS assay (AID 1346985); note: nearly all actives have a fitted effect of over 40% in size
Procedure, shortened: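 DPX-2 cells (HepG2 co-transfected with a PXR response element and a CYP3A4-promoter luciferase construct) were seeded at 2,000 per well, rested 5 hr at 37C, then exposed to DMSO-dissolved compounds for 24 hr. Activation was read as luciferase luminescence.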
% is set by controls: 0 for no effect and ±100 for the full control effect.

Sequence of Nuclear receptor subfamily 1 group I member 2 (Rattus norvegicus) (Q9R1A7 whole entry, looked up): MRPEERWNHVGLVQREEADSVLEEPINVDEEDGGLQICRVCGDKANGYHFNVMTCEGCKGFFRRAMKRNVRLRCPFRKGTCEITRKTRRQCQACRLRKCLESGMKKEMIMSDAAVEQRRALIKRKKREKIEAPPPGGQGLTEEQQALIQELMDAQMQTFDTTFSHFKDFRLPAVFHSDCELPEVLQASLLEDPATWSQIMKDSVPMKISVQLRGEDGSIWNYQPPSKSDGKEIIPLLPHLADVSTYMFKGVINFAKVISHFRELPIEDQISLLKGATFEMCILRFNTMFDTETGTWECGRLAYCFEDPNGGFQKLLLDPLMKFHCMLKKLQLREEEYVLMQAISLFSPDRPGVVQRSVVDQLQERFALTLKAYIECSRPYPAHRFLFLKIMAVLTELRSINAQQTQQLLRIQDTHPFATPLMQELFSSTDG

CCCOC(=O)c1ccccc1O
inactive: max activation [1] -4.53% | Potency [2] | Potency [3]

CN(C)CCc1c[nH]c2ccc(Cn3cncn3)cc12
inactive: max activation [1] -1.87% | Potency [2] | Potency [3]

CN1C(=O)C[C@@H](C(=O)N[C@@H](Cc2cnc[nH]2)C(=O)N2CCC[C@H]2C(N)=O)NC1=O
inactive: max activation [1] -0.675% | Potency [2] | Potency [3]

CN(Cc1ccccc1)Cc1ccccc1
inactive: max activation [1] -2.9% | Potency [2] | Potency [3]

CC(=NCc1ccccc1)c1ccccc1O
inactive: max activation [1] -4.51% | Potency [2] | Potency [3]

CCCCCCCCCCCCCCCCCCOCC(COP(=O)([O-])OCC[N+](C)(C)C)OC (stereo unspecified)
inactive: max activation [1] -1.53% | Potency [2] | Potency [3]

CO[C@H]1C[C@@H]2CC[C@@H](C)[C@@](O)(O2)C(=O)C(=O)N2CCCC[C@H]2C(=O)O[C@H]([C@H](C)C[C@@H]2CC[C@@H](O)[C@H](OC)C2)CC(=O)[C@H](C)C=C(C)[C@@H](O)[C@@H](OC)C(=O)[C@H](C)C[C@H](C)/C=C/C=CC=C1C
inactive: max activation [1] -10.6% and -9.93% | Potency [2] | Potency [3]

COc1cc2c(cc1O)CCN[C@]21CS[C@@H]2c3c(OC(C)=O)c(C)c4c(c3[C@H](COC1=O)N1[C@@H]2[C@H]2c3c(cc(C)c(OC)c3O)C[C@@H]([C@@H]1O)N2C)OCO4
inactive: max activation [1] -17.5% | Potency [2] | Potency [3]

C[C@H](NCCc1ccc(O)cc1)[C@H](O)c1ccc(O)cc1
inactive: max activation [1] -4.49% | Potency [2] | Potency [3]

NC(=S)NS(=O)(=O)c1ccc(N)cc1
inactive: max activation [1] -1.97% | Potency [2] | Potency [3]

CNC(=O)OCc1cccc(COC(=O)NC)n1
inactive: max activation [1] 8.37% | Potency [2] | Potency [3]

CCOC(=O)[C@H](CCc1ccccc1)N[C@@H](C)C(=O)N1[C@H](C(=O)O)C[C@H]2CCCC[C@@H]21
inactive: max activation [1] -1.14% | Potency [2] | Potency [3]

O=C(O)[C@H]1CN(C/C=C/P(=O)(O)O)CCN1
inactive: max activation [1] -2.14% | Potency [2] | Potency [3]

CO/N=C(\C(=O)N[C@@H]1C(=O)N2C(C(=O)O)=C(CSc3nc(C)c(CC(=O)O)s3)CS[C@H]12)c1csc(N)n1
inactive: max activation [1] -4.17% | Potency [2] | Potency [3]

C=CC1=C(C(=O)O)N2C(=O)[C@@H](NC(=O)/C(=N/OCC(=O)O)c3csc(N)n3)[C@H]2SC1 (stereo in doubt)
inactive: max activation [1] -1.86% | Potency [2] | Potency [3]

NC(N)=NCc1cccc(I)c1
inactive: max activation [1] -16.9% | Potency [2] | Potency [3]

COC(=O)C(CN)c1c[nH]c2ccc(OC)cc12 (stereo unspecified)
inactive: max activation [1] -1.11% | Potency [2] | Potency [3]

CCCCCCCCCCCCCC(=O)OCC(COP(=O)([O-])OCC[N+](C)(C)C)OC(=O)CCCCCCCCCCCCC (stereo unspecified)
inactive: max activation [1] -1.21% | Potency [2] | Potency [3]

O=C(O)c1cc(O)c2c(c1)[C@H]([C@H]1c3cc(C(=O)O)cc(O)c3C(=O)c3c(O[C@@H]4O[C@H](CO)[C@@H](O)[C@H](O)[C@H]4O)cccc31)c1cccc(O[C@@H]3O[C@H](CO)[C@@H](O)[C@H](O)[C@H]3O)c1C2=O
inactive: max activation [1] -0.0362% | Potency [2] | Potency [3]

COC1=C(OC)C(=O)C(C/C=C(\C)CC/C=C(\C)CC/C=C(\C)CC/C=C(\C)CC/C=C(\C)CC/C=C(\C)CC/C=C(\C)CC/C=C(\C)CC/C=C(\C)CCC=C(C)C)=C(C)C1=O
inactive: max activation [1] -2.14% | Potency [2] | Potency [3]

CC[C@@H](C)CCCCC(=O)N[C@@H](CCNCS(=O)(=O)O)C(=O)N[C@H](C(=O)N[C@@H](CCNCS(=O)(=O)O)C(=O)N[C@H]1CCNC(=O)[C@H]([C@@H](C)O)NC(=O)[C@H](CCNCS(=O)(=O)O)NC(=O)[C@H](CCNCS(=O)(=O)O)NC(=O)[C@H](CC(C)C)NC(=O)[C@@H](CC(C)C)NC(=O)[C@H](CCNCS(=O)(=O)O)NC1=O)[C@@H](C)O (X3-[Dab(CH2SO3H)]T[Dab(CH2SO3H)][Dab][Dab(CH2SO3H)][dL]L[Dab(CH2SO3H)][Dab(CH2SO3H)]T; lactam 4-C)
inactive: max activation [1] -6.38% | Potency [2] | Potency [3]

NC(=O)[C@H]1O[C@@H](O)[C@H](O)[C@@H](O)[C@@H]1O
inactive: max activation [1] -0.18% | Potency [2] | Potency [3]

CC1(C)S[C@@H]2[C@H](NC(=O)[C@H](N)c3ccc(O)cc3)C(=O)N2[C@H]1C(=O)O
inactive: max activation [1] -0.49% | Potency [2] | Potency [3]

NCC1CCC(C(=O)O)CC1 (stereo unspecified)
inactive: max activation [1] -1.27% | Potency [2] | Potency [3]

N=C(N)c1ccc(/C=C/c2ccc(C(=N)N)cc2O)cc1
inactive: max activation [1] -1.55% | Potency [2] | Potency [3]

O=C(O)[C@@H]1C[C@H](CP(=O)(O)O)CCN1
inactive: max activation [1] -5.85% | Potency [2] | Potency [3]

CC1(C)CCC(NC(=O)[C@@H](N)CCC(=O)O)CC1
inactive: max activation [1] -2.85% | Potency [2] | Potency [3]
